Measured values from ChEMBL document CHEMBL4808148, “HDAC6 screening dataset using tau-based substrate in an enzymatic assay yields selective inhibitors and activators” (2021).
In all, about 5,600 compounds went through this assay and about 390 (7%) showed an effect of 50% or more. The full list was thinned out, with strong results kept by preference.

biological target: T1, Protein deacetylase HDAC6 (Homo sapiens) (UniProt Q9UBN7); conditions: at 10 µM
T1 sequence (whole entry): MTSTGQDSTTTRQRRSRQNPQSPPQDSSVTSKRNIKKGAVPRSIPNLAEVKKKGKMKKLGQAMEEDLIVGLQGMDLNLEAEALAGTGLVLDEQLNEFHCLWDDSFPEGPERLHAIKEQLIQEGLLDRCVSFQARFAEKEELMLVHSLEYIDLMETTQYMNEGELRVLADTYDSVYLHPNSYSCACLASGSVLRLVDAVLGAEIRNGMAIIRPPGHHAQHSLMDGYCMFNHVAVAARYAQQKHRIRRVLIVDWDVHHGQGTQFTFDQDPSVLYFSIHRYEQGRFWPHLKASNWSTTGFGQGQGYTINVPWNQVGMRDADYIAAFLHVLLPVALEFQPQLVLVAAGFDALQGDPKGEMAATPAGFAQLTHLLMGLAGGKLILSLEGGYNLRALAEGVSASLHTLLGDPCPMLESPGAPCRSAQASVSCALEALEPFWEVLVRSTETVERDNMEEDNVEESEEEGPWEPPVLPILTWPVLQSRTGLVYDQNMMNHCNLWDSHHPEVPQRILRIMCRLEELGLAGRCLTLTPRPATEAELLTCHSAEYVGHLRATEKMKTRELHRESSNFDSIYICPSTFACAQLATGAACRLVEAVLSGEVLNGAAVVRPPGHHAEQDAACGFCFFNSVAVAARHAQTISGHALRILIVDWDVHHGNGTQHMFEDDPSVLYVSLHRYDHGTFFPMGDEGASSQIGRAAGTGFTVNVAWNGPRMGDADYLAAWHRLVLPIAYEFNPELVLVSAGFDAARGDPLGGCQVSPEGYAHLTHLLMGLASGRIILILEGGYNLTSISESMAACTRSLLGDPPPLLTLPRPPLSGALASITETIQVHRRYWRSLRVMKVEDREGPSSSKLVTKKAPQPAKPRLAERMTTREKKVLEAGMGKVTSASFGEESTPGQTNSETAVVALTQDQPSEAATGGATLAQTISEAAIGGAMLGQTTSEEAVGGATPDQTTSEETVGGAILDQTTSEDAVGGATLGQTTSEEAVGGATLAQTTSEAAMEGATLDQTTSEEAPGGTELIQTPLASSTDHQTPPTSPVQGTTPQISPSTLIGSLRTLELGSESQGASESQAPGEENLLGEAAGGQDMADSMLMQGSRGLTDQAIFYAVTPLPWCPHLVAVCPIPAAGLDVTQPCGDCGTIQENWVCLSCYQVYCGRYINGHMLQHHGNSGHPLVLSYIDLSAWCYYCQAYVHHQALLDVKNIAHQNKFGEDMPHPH

Going from `COc1ccc(C(=O)c2ccccc2O)c(O)c1` to `COc1ccc(C(=O)c2ccc(C)cc2)c(O)c1`, the inhibition rises from 8.93% to 50.7%.

First: Cc1ccc(C(=O)c2cc(O)c(O)c([N+](=O)[O-])c2)cc1
Second: Cc1cccc(C)c1NC(=O)c1ccc(N)cc1
The inhibition of the first is lower: -8.08% for the first, 7.12% for the second.

First: Cc1c(C(=O)NC2CCCCC2)sc2nc3ccc(N)cc3n12
Second: O=C(NC1CCNCC1)c1n[nH]cc1NC(=O)c1c(Cl)cccc1Cl
The inhibition of the first is higher: 49.8% for the first, 42.4% for the second.

Compared with `CCCCC/N=c1/ccn(Cc2ccccc2)c2ccccc12`, `Cc1ccccc1/N=N/c1ccc(/N=N/c2c(O)ccc3ccccc23)c(C)c1` is higher in inhibition: -3.26% for the first, 12% for the second.

First: O=c1[nH]cnc2nc[nH]c12
Second: NC(=O)c1sc(-c2ccsc2)cc1N
The inhibition of the first is lower: 57.8% for the first, 101% for the second.

Going from `C=C1C(=O)O[C@H]2[C@H]1CC/C(C)=C\CC[C@@]1(C)O[C@@H]21` to `C[C@H]1[C@H](C)CC[C@]2(C(=O)O)CC[C@]3(C)C(=CC[C@@H]4[C@@]5(C)C[C@@H](O)[C@H](O)[C@@](C)(CO)[C@@H]5CC[C@]43C)[C@H]12`, the inhibition falls from 9.8% to -0.26%.

First: CC#CC(=O)N1CCC[C@H]1c1nc(-c2ccc(C(=O)Nc3ccccn3)cc2)c2c(N)nccn12
Second: Cc1cc(C)c2nc(-c3ccccn3)cc(C(=O)Nc3ccc(S(=O)(=O)Nc4onc(C)c4C)cc3)c2c1
The inhibition of the first is higher: 10.6% for the first, -6.66% for the second.

Compared with `CC1CCC(NC(=O)N(CCCl)N=O)CC1` (stereo not given), `CCCN(C/C=C/I)C1CCc2cccc(O)c2C1` (stereo not given) is lower in inhibition: 48.2% for the first, 14.4% for the second.

First: Cc1cccc(Nc2ccncc2S(=O)(=O)NC(=O)NC(C)C)c1
Second: Cc1cccc(Nc2nc(-c3ccncc3)cs2)c1
The inhibition of the first is lower: -9.9% for the first, 91.1% for the second.

Going from `Oc1ccc(Nc2nc(-c3ccc(Cl)cc3)cs2)cc1` to `CN(C)c1ccc(C(=C2C=CC(=[N+](C)C)C=C2)c2ccc(N(C)C)cc2)cc1`, the inhibition rises from 20.2% to 79.1%.

Going from `O=C(O)CC(O)C(=O)O` (stereo not given) to `O=C(O)C1=CCNCC1`, the inhibition rises from 3.05% to 5.63%.

Compared with `O=C(NCc1ccccn1)Nc1nnc(-c2ccco2)o1`, `Cc1ccc(O)c(/N=N/c2ccccc2)n1` is higher in inhibition: 1.12% for the first, 102% for the second.

Compared with `C[C@H](Nc1cc(-c2cnn(C)c2)cc(Nc2cnccn2)n1)c1ccc(F)cc1`, `CCc1cc2c(cc1CC)CC(NC[C@H](O)c1ccc(O)c3[nH]c(=O)ccc13)C2` is higher in inhibition: 3.96% for the first, 15.6% for the second.

First: C=CCN1CCN(c2nc3ccccc3nc2C#N)CC1
Second: CN1CCN(CCc2ccc(Cl)c(Cl)c2)CC1
The inhibition of the first is higher: 32.5% for the first, 0.9% for the second.

First: CC(C)=CCC/C(C)=C/CC/C(C)=C/CC[C@]1(C)CCc2cc(O)cc(C)c2O1
Second: COC(=O)N[C@H](C(=O)N1CCC[C@H]1C(=O)Nc1ccc([C@@H]2CC[C@@H](c3ccc(NC(=O)[C@@H]4CCCN4C(=O)[C@@H](NC(=O)OC)C(C)C)cc3)N2c2ccc(C(C)(C)C)cc2)cc1)C(C)C
The inhibition of the first is lower: -4.35% for the first, 18.8% for the second.
